This passage reports outcome results from PubChem BioAssay AID720613 (Broad Institute, 2013).

Inconclusive results are not listed. Active and inactive are the calls of the source.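 How the source made its calls: active means falling viability signal at all three exposure times, each curve midpoint within twice the top tested dose; inconclusive means exposure times disagree or curves are weak or poorly fitted; inactive means all exposure times inactive, including rising signal.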

The assay is described as follows: cytotoxicity in SNB-75 CNS cells – cell-based, Alamar Blue fluorescence, 8-48 h, dry powder, mechanism study for HRAS target identification, late-stage follow-up (AID 720613). As to conditions: SNB-75 viability, 24 h; series mostly up to 35 µM.

On to `CCC(=O)N(c1ccc(OC)c(Cl)c1)C(C(=O)NCCc1ccccc1)c1cccs1` (configuration not stated), for which the compound was called inactive.

On to `Cc1onc(C(=O)N2CCN(C(c3ccncc3)c3ccncc3)CC2)c1[N+](=O)[O-]`, for which the call was inactive.
